Assay results reported in PubChem BioAssay AID1863 (Southern Research Specialized Biocontainment Screening …, 2009).
Values joined by “and” are separate entries in the source; they are usually repeats but may differ in a detail not shown here. Identical values can stand only once. In all, about 300,000 compounds went through this assay and about 480 (0.16%) were called active.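 How the source made its calls: active means inhibition over 29.93%, a cutoff 3 SD above the screen mean, later confirmed by dose response; inconclusive means inhibition over 29.93% but no dose response follow-up; inactive means inhibition at most 29.93% or unconfirmed.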 A selection follows. Results with a measured potency or affinity are listed apart.

test: PhoP-dependent GFP reporter repression – Salmonella Typhimurium, primary screen (AID 1863);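 further: 0% = low Mg2+ inducing control and 100% = high Mg2+ repressing control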; conditions: S. Typhimurium PhoP-regulated promoter GFP reporter, 4 h; at 50 µM; active compounds read high

inhibition, inactive:
CCCCC(=O)N1CCN(c2nc3ccc(OCC)cc3s2)CC1 10.3%
CN1CCc2c(sc(NC(=O)C3CCCN3S(=O)(=O)c3ccc(Cl)s3)c2C(N)=O)C1 (stereo not given) -7.52%
CCOc1ccc(N(CC(=O)NCCc2ccccc2)C(=O)c2csnn2)cc1 2.07%
Cc1ccc(-n2nc3ccc(N)cc3n2)cc1Cl 0.05%
O=C(O)COCC(=O)NCc1nc(-c2ccc(C(F)(F)F)cc2)no1 -3.89%
CC1c2ccsc2CCN1S(=O)(=O)c1ccccc1 (stereo not given) 5.29%
COc1cc2c(cc1OC)C(COc1ccc([N+](=O)[O-])cc1)NCC2 (stereo not given) 5.02%
CC1CCCN(C(=S)NCc2ccccc2)C1 (stereo not given) 4.83%
CC1CCN(c2c(NCC3CCC(C(=O)NCc4ccccc4)CC3)c(=O)c2=O)CC1 (stereo not given) -6.12%
Cc1ccc(CCNS(=O)(=O)c2cc(Br)cnc2N)cc1 1.18%
CC1CCCCC1NC(=O)C1CCN(C(=O)c2sccc2-n2cccc2)CC1 (stereo not given) 6.9%
COC(=O)COC(=O)c1ccc(O)cc1 -6.41%
Cc1ccc(-c2nc(CS(=O)(=O)CC(=O)N3CCc4ccccc4C3)c(C)o2)cc1 8.69%
CC1CCC(C(C)C)C(OC(=O)Cn2c(-c3ccc(Br)cc3)[n+](C)c3ccccc32)C1 (stereo not given) 10% and 1.48%
Cc1cccc(OCc2n(CC(=O)OC3CC(C)CCC3C(C)C)c3ccccc3[n+]2C)c1 (stereo not given) 15.1%
CC1CCC(C(C)C)C(OC(=O)Cn2c(-c3ccc(F)cc3)[n+](C)c3ccccc32)C1 (stereo not given) 4.57%
Cc1ccccc1OCc1n(CC(=O)OC2CC(C)CCC2C(C)C)c2ccccc2[n+]1C (stereo not given) 6.3%
COc1ccc(-c2n(CC(=O)OC3CC(C)CCC3C(C)C)c3ccccc3[n+]2C)cc1 (stereo not given) -3.97%
CC1CCC(C(C)C)C(OC(=O)Cn2c(-c3ccccc3)[n+](C)c3ccccc32)C1 (stereo not given) -8.38% and 13.1%
COc1cccc(N2CCN(C(=O)CN(C)S(=O)(=O)c3ccc4c(c3)c(=O)n(C)c(=O)n4C)CC2)c1 3.8%
CCN(CC)c1ccc(NC(=O)CCNC(=O)c2ccco2)cc1 17.8%
COc1ccc(CNC(=O)COC(=O)CCOc2ccc(C)cc2)cc1OC -1.68%
CN(Cc1cn(C)c2ccccc12)C(=S)Nc1cc(F)cc(F)c1 -1.37%
COc1ccc(CCN2CC(C(=O)NCCc3ccccc3)CC2=O)cc1OC (stereo not given) 6.87%
CCN1CCN(C(=O)c2cnn3c(C(F)F)cc(-c4ccc(C)cc4)nc23)CC1 7.14%
COc1ccc(S(=O)(=O)N2CC(C)N(C(=O)N(C)C)C2C)cc1 (stereo not given) -6.03%
COc1ccc(-n2cnnc2SCC(=O)Nc2ccccc2F)cc1 -6.73%
CCOc1ccccc1NC(=O)CSc1nnc(CNC(=O)c2c(F)cccc2Cl)o1 1.66%
COc1ccc(NC(=O)COc2ccc(/C=N/n3c(C)nnc3C)cc2OC)cc1 -10.3%
COC(=O)Nc1ccc(S(=O)(=O)N2CCCCCC2)cc1 -7.01%
Cc1ccc(C)c(N(CC(=O)NC(C)C)C(=O)CCC(=O)Nc2ccccn2)c1 -3.9%
CO/N=C(\C(=O)N[C@@H]1C(=O)N2C(C(=O)O)=C(COC(N)=O)CS[C@H]12)c1ccco1 4.28%
COCC1=C(C(=O)OC(C)OC(=O)OC(C)C)N2C(=O)[C@@H](NC(=O)/C(=N\OC)c3csc(N)n3)[C@H]2SC1 (stereo not given in full) -12.3%
O=S(=O)(N/N=C/c1ccc(N2CCOCC2)cc1)c1ccc(Br)cc1 -5.5%
Cc1nn2c(-c3ccccc3)ccnc2c1Br 0.66%
Cc1ccc(S(=O)(=O)/N=C2/C=C(C3C(=O)CC(C)(C)CC3=O)C(=O)c3ccccc32)cc1 8.77%
CCc1ccc(S(=O)(=O)/N=C2\C=CC(=O)c3ccccc32)cc1 3.04%
Cc1ccc(S(=O)(=O)/N=C2/C=C(Sc3ncn[nH]3)C(=O)c3ccccc32)c(C)c1 192%
CCc1ccc(S(=O)(=O)/N=C2\C=C(Nc3ccc(O)cc3)C(=O)c3ccccc32)cc1 15.4%
CCOC(=O)c1cn(Cc2ccccc2)c(C(=O)OC(C)(C)C)c1O 2.15%
CN(CC(=O)Nc1ccccc1Br)C(=O)c1ccc(COc2ccccc2)cc1 1.64%
Oc1cccc2cc3cccc(O)c3c(O)c12 5.42%
O=C(O)c1cc2ccc3cccc4ccc(c1)c2c34 7.13%
CC(=O)NC12CC3CC(C1)CC(C(=O)Nc1nccs1)(C3)C2 -6.86%
O=C(COc1ccc(Cl)cc1)Nc1ccc(C(=O)O)cc1NC(=O)COc1ccc(Cl)cc1 -0.41%
COc1cc(/C=C/C(=O)N(C)c2ccccc2C(=O)O)cc(OC)c1OC -9.48%
CC(C)Nc1cc(C(C)(C)C)nc2c(-c3ccccc3)cnn12 1.4%
CC(C)(C)c1cc(NCCCn2ccnc2)n2ncc(-c3ccccc3)c2n1 -5.57%
C[C@@H]1CN(Cc2nc(-c3cccs3)no2)C[C@H](C)O1 17.7%
COc1ccc(CC2NCCC3(O)CCCCC23)cc1 (stereo not given) -4.79%
CCOc1ccc(C(=O)Nc2ccc(C(=O)N3CCOCC3)cc2)c(OCC)c1 2.54%
CCCCC(CC)CNC(=O)C1CC=CCC1C(=O)O (stereo not given) -4.78%
Cc1cc2oc(C(=O)Nc3ccc(S(N)(=O)=O)cc3)c(C)c2cc1Cl 0.34%
COC(=O)c1ccc(Nc2c([N+](=O)[O-])ccc3nonc23)cc1 -2.08%
Cc1ccc(S(=O)(=O)N(C)C)cc1NC(=O)COC(=O)COc1ccc2c(c1)CCC2 -2.74%
Cc1cc(N2CCC(C)CC2)nc2cccc(O)c12 11.4%
Cc1cccc(Nc2nc3ccccc3s2)c1C 6.62%
Cc1cc(Nc2ccccc2O)c2ccccc2n1 8.86%
Cc1cc(Nc2ccccc2)nc2cc(O)ccc12 60.3%
CCOc1ccc(NC(=O)CSc2nc3cccnc3n2CCOC)cc1 8.6%
O=C(NC(=S)N1CCN(C/C=C/c2ccccc2)CC1)c1cccnc1 -1.23%
Cc1cc(C)n(-c2nc(NCCCN(C)C)c3c4c(sc3n2)CCCC4)n1 -3.42%
Cc1cc(C)n(-c2nc(NCCO)c3c4c(sc3n2)CCCC4)n1 1.98%
Cn1cc(C(=O)NCc2cccnc2)c(=O)c2cc(S(=O)(=O)N3CCCCCC3)ccc21 1.24%
CS(=O)(=O)N(Cc1ccc(C(=O)NCCSCc2ccco2)cc1)c1ccccc1 -4.62%
Cc1cccc(N2CCN(C(=O)c3ccnn3C)CC2)c1C 0.84%
CC(C)(C)NCC(O)CON=C1c2ccccc2-c2ccccc21 (stereo not given) -0.28%
COCCNCC(O)CON=C1c2ccccc2-c2ccccc21 (stereo not given) -2.34%
Cc1n[nH]c(=S)n1-c1cccc(Cl)c1 -6.91%
CCn1cc(C(=O)NCc2ccc3c(c2)OCO3)c(=O)c2cc(F)c(N3CCN(C)CC3)cc21 6.63%
CCN(CC)CCNC(=O)c1cn(CC)c2cc(N3CCN(C)CC3)c(F)cc2c1=O 25.1%
CCN(CC)CCCNC(=O)c1cn(CC)c2cc(N3CCN(C(=O)c4ccco4)CC3)c(F)cc2c1=O 14.4%
CC1(C)S/C(=N/N=C/c2cccs2)NC1=O 0.99%
Cc1ccc(C)c(N2CCN(c3ccc([N+](=O)[O-])cn3)CC2)c1 1.13%
Cn1c(CNC(=O)c2ccc3c(c2)OCO3)nnc1SCC(=O)Nc1ccc(F)cc1 2.02%
COc1ccc(Br)cc1CN(C)C(=O)c1ccccc1OCc1c(C)noc1C -8.01%
Cc1ccc(N(CC(=O)NC2CCCCC2)S(=O)(=O)c2c(C)noc2C)cc1 6.34%
CC(O)CNCCNCc1c(OCc2ccccc2)ccc2ccccc12 (stereo not given) 32.8%
CC(C)(CO)NCc1c(OCc2ccc(Cl)cc2)ccc2ccccc12 -7.49%
COc1ccc(S(=O)(=O)N2CCC(NC(=O)C3CCCCC3)CC2)cc1 4.35%
Cc1ccc(-c2ccc(=O)n(CC(=O)NCc3ccco3)n2)cc1 6.56%
COc1ccc(NC(=O)C2CCN(S(=O)(=O)c3ccc(OC)c(OC)c3)CC2)c(OC)c1 5.61%
CCOC(=O)c1cnc(-c2ccccc2O)nc1Cl 3.92%
CCOC(=O)C(=O)Nc1ccccc1C(=O)OCC 9.09%
C[C@@H]1CC=C[C@H]2[C@H]1C(=O)N(Cc1ccccc1)[C@H]2c1ccc(-c2ccc(F)cc2)cc1F -3.92%
Cc1cc(C)c2[nH]c(=O)c(C(c3nnnn3CC3CCCO3)N3CCCC(C)C3)cc2c1 (stereo not given) -1.81%
O=[N+]([O-])c1ccc(Cl)cc1Sc1nc2ccccc2o1 0.44%
O=[N+]([O-])c1ccc(CSc2nc3ccccc3o2)cc1 8.78%
O=S(=O)(Nc1nccs1)c1cnc(Cl)c(Br)c1 -2.83%
Cc1cc(C(=O)CN2C(=O)NC3(CCCc4ccccc43)C2=O)c(C)n1Cc1cccs1 (stereo not given) 8.89%
